{"source": "PubChem BioAssay AID624417", "about": "(National Center for Advancing Translational Sciences (NCATS), 2012)", "note": "Among all 410,000 compounds or so, about 6,400 (1.6%) were called active. Entries that show only a call come without a potency. Not shown: some 20% with an inconclusive outcome. Calls come from the whole dose curve; as a rule, active = well fitted inhibition curve with a large enough effect; inconclusive = small, poorly fitted or top-dose-only effect; inactive = no such curve, though single readings can be large or run the other way. This excerpt belongs to a sample that is enriched for actives. Potency is the fitted concentration of half-maximal effect."}
{"biological_target": "Glucagon-like peptide 1 receptor (Homo sapiens) (UniProt P43220)", "sequence (P43220 whole entry, looked up)": "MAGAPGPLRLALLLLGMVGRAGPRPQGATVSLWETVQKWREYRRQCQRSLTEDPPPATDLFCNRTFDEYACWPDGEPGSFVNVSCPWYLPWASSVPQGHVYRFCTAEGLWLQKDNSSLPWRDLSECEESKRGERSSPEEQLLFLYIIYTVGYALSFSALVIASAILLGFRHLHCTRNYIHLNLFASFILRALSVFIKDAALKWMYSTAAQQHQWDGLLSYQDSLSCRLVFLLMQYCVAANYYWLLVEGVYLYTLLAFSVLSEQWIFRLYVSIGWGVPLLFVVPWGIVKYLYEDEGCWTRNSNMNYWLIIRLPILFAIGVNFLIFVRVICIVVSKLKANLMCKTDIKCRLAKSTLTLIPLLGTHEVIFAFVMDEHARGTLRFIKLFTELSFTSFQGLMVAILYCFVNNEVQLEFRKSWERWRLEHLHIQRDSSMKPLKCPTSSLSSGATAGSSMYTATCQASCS", "test": "qHTS of GLP-1 Receptor Inverse Agonists (Inhibition Mode); note: nearly all actives have a fitted effect of over 55% in size", "conditions": "HEK293 GLP-1R CRE-luciferase, luminescence, 24 h; series mostly up to 38.3 µM", "outline": "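Luminescence readout: a drop in cAMP-driven luciferase signal flags inverse agonism at a constitutively active GLP-1R stably expressed in HEK293. Compound exposure lasted 24 hr at 37 deg C, 5% CO2.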"}
{"smiles": "COC1=CC=C2[C@H]3Cc4ccc(OC)c5c4[C@@]2(CCN3C)C1O5", "note": "(stereo partly specified)", "Potency": "inactive"}
{"smiles": "CCOC(=O)c1cccc(C2=C(CNC(=O)c3ccncc3)[C@H]3CC[C@@H](C2)N3Cc2ccccc2)c1", "Potency": "inactive"}
{"smiles": "CC(=CCOc1ccc2ccc(=O)oc2c1)C1=CC(=O)C(C)(C)O1", "Potency": "2.24 µM (active)"}
{"smiles": "O=c1c2ccccc2nc(/C=C/c2ccco2)n1-c1ccccc1O", "Potency": "11.2 µM (active)"}
{"smiles": "CC1CCCN1CCC(C(N)=O)(c1ccccc1)c1ccccc1", "note": "(stereo unspecified)", "Potency": "inactive"}
{"smiles": "COC(=O)C1=C(c2ccc(-c3ccccc3)c(F)c2)C[C@@H]2CC[C@H]1N2C(=O)NCc1ccc(F)cc1", "Potency": "inactive"}
{"smiles": "CCOc1ccc(CC(=O)NCCc2csc3nc(-c4ccccc4F)nn23)cc1", "Potency": "inactive"}
{"smiles": "COC(=O)C[C@H]1CC[C@H]2NC[C@@H](O)COC[C@@H]2O1", "Potency": "inactive"}
{"smiles": "O=C(C1CCN(S(=O)(=O)c2ccc(Br)s2)CC1)N1CCN(c2ccccc2)CC1", "Potency": "inactive"}
{"smiles": "C[C@]12CCCCC1=CC(=O)C1C2CC[C@@]2(C)C1C[C@@H](F)[C@@H]2O", "note": "(stereo partly specified)", "Potency": "inactive"}
{"smiles": "CC1=C(C(=O)Nc2ccccc2)SCCO1", "Potency": "inactive"}
{"smiles": "COc1ccc(NC(=O)c2cn(CCC#N)nc2-c2ccc([N+](=O)[O-])cc2)cc1", "Potency": "inactive"}
{"smiles": "CC(=O)c1ccc(-c2ccc(Cn3c(C)nc4cc(N)c(C)nc43)cc2)cc1", "Potency": "inactive"}
{"smiles": "Clc1ccc(Cl)c(Oc2ccc(Oc3nc(Cl)ccc3Cl)cc2)n1", "Potency": "inactive"}
{"smiles": "CC1=C(C(=O)Nc2ccccc2)S(=O)(=O)CCO1", "Potency": "10 µM (active)"}
{"smiles": "CC(=O)NCC1=C(c2ccc3ccccc3c2)C[C@@H]2CC[C@H]1N2Cc1ccco1", "Potency": "inactive"}
{"smiles": "COC(=O)C1=C(c2ccccc2OCc2ccccc2)C[C@@H]2CC[C@H]1N2C(=O)NCc1ccc(OC)cc1", "Potency": "inactive"}
{"smiles": "O=C(COC(=O)c1ccccc1)Nc1ccc(Cl)cc1C(=O)c1ccccc1", "Potency": "inactive"}
{"smiles": "CC=C(C)C(=O)OC1CCN2CC=C(COC(=O)C(O)(C(C)OC)C(C)(C)O)C12", "note": "(stereo unspecified)", "Potency": "inactive"}
{"smiles": "Cc1ccc(CN2CCCC(C(=O)c3ccc4c(c3)OCO4)C2)cc1C", "note": "(stereo unspecified)", "Potency": "11.2 µM (active)"}
{"smiles": "Cc1nc2ccc(N3CCN(C)CC3)cc2nc1C", "Potency": "inactive"}
